Source: PubChem BioAssay
BAZ2B inh – qHTS Assay for Inhibitors of BAZ2B; AID 504333, 2011; 360,000 tested, 4.4% active; AlphaScreen BAZ2B-H3K14Ac peptide displacement; Bromodomain adjacent to zinc finger domain protein 2B (Homo sapiens), Q9UIF8; Potency, µM (titrated, usually from 114 µM), without a hit: at the highest dose activity change, negative = inhibition, usual class: inhibitors; further: on the % scale 0 is the no-effect control and ±100 the full control effect; nearly all actives have a fitted effect of over 60% in size
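BAZ2B 50 nM plus b-H3(5-23)K14Ac 50 nM, PBS pH 7.4/0.01% Tween-20, 30 min RT; compound added (max 110 uM), 30 min RT; streptavidin donor/Ni-chelate acceptor beads 10 ug/mL final, 20 min dark; AlphaScreen read.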
PLK1 PBD inh – qHTS for Inhibitors of PLK1-PDB (polo-like kinase 1 - polo-box domain): Primary Screen; Potency, µM, inactives show max response, negative = inhibition, actives largely listed as inhibitors; Serine/threonine-protein kinase PLK1 (Homo sapiens), P53350; Plk1 PBD binding of FITC phosphopeptide, fluorescence polarization; AID 720504, 2013; 360,000 tested, 2.8% active; further: series mostly up to about 57 µM; on the % scale 0 is the no-effect control and ±100 the full control effect; nearly all actives have a fitted effect of over 65% in size
JMJD2A Tudor inh – qHTS Assay for Inhibitors of JMJD2A-Tudor Domain; Lysine-specific demethylase 4A (Homo sapiens), O75164; AlphaScreen JMJD2A-Tudor / H3K4me3 peptide binding; Potency, µM (series often up to 114 µM), for the others: at the highest dose activity change, negative = inhibition, usual class: inhibitors; 390,000 tested, 4.4% active; further: on the % scale 0 is the no-effect control and ±100 the full control effect; nearly all actives have a fitted effect of over 50% in size
HP1b chromo inh – HTS for Inhibitors of HP1-beta Chromodomain Interactions with Methylated Histone Tails | Chromobox protein homolog 1 (Homo sapiens), P83916 | AlphaScreen HP1-beta / biotin-H3K9me3 peptide binding | Potency, µM (highest dose often 114 µM), without a hit: at the highest dose activity change, negative = inhibition, most hits filed as inhibitors | 390,000 tested, 0.56% active | AID 540317, 2011; further: nearly all actives have a fitted effect of over 70% in size
Target sequence (P83916 whole entry, looked up): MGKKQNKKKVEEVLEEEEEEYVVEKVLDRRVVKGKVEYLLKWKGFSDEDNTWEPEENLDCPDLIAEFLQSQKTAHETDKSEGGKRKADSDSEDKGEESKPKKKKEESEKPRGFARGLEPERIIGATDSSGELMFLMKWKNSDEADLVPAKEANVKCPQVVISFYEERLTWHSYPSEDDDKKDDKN
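HP1-beta protein (50 nM final) preincubated 30 min at room temperature with biotinylated H3(1-18)K9me3 peptide (50 nM) in PBS pH 7.4, 0.01% Tween-20, then compound added for 30 min. AlphaScreen streptavidin donor/nickel chelate acceptor beads (10 ug/mL final), 30 min dark, luminescence read.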
G9a block – qHTS Assay for Inhibitors of Histone Lysine Methyltransferase G9a | 350,000 tested, 8.8% active | Potency, µM (highest dose often 102 µM), for inactives: at the top dose activity, negative = inhibition, most hits filed as inhibitors | G9a H3K9 monomethylation, AlphaScreen, 2 h; further: on the % scale 0 is the no-effect control and ±100 the full control effect; nearly all actives have a fitted effect of over 75% in size
Target sequence (Q96KQ7 913-1193 limits assumed): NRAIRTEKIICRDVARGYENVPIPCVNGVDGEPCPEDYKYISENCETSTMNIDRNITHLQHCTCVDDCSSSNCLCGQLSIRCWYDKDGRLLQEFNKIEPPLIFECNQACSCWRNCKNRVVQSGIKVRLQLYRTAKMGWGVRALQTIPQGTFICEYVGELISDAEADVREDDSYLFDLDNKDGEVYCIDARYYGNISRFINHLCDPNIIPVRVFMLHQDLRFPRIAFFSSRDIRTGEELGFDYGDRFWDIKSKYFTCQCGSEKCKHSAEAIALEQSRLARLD
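AlphaScreen read-out: biotin-H3K9 peptide (500 nM) methylation by 20 nM enzyme with 20 uM SAM, 2 h at room temperature after 15 min compound preincubation; anti-monomethyl H3K9 antibody plus donor/acceptor beads, 10 min dark.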
ALOX12 inh – Primary qHTS assay for inhibitors of human arachidonate 12S-lipoxygenase (ALOX12): Round 2; Polyunsaturated fatty acid lipoxygenase ALOX12 (Homo sapiens), P18054; purified 12hLO, xylenol orange hydroperoxide absorbance; Potency, µM (doses to about 108 µM), for the others: top-dose activity change, negative = inhibition, most hits filed as inhibitors; 580,000 tested, 1.1% active; AID 1671190, 2021; further: on the % scale 0 is the no-effect control and ±100 the full control effect
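Purified human 12hLO (150 nM final) in 25 mM Hepes, 0.01% Triton X-100, pH 7.0 was preincubated 15 min at room temperature with compound. Then 40 uM arachidonic acid was added, 30 min. Hydroperoxide was read by Fe-XO absorbance ratio 573/405 nm.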
* hit, by the source's call; [ ] = dose if it differs, or a comment. Sampled rows, rich in hits. Any-hit rate of the full collection: about 9%. The call rests on the fitted dose curve; in most records, active means well fitted curve in the direction sought with a large enough effect; inconclusive means small, poorly fitted or top-dose-only effect, or another doubt; inactive means no such curve, though single readings can be large; an effect the other way counts as inactive or inconclusive. Potency means the concentration at half of the fitted maximal effect.

`COc1ccccc1-c1nnc(N)s1` gave BAZ2B inh -11%, PLK1 PBD inh inconclusive, JMJD2A Tudor inh -9%, HP1b chromo inh 20%, G9a block -29% and ALOX12 inh -7%.
CN(C(=S)NCCN1CCOCC1)C(c1ccccc1)c1ccccc1 was read as BAZ2B inh 50µM*, PLK1 PBD inh inconclusive, JMJD2A Tudor inh 10µM*, HP1b chromo inh inconclusive, G9a block 20µM* and ALOX12 inh inconclusive.
Screening C=C(C)[C@@H]1CC=C(CN2CCN(Cc3ccccc3)CC2)CC1 returned BAZ2B inh inconclusive, PLK1 PBD inh 1%, JMJD2A Tudor inh inconclusive, HP1b chromo inh 6%, G9a block 50µM* and ALOX12 inh -27%.
CCC(C)Nc1nc(N)c([N+](=O)[O-])c(Nc2ccccc2OC)n1 (centres undefined) was read as BAZ2B inh inconclusive, PLK1 PBD inh 1%, JMJD2A Tudor inh inconclusive, HP1b chromo inh inconclusive, G9a block 45µM* and ALOX12 inh 0%.
For Cc1ccc(NC(=O)CN(c2ccc(C)cc2)S(=O)(=O)c2cccc3nonc23)cc1 the results were BAZ2B inh -32%, PLK1 PBD inh 3%, JMJD2A Tudor inh inconclusive, HP1b chromo inh -1%, G9a block 50µM* and ALOX12 inh inconclusive.
Screening COc1cc(OC)c(OC)cc1CN1CCCC(C(=O)c2ccccc2SC)C1 (centres undefined) returned BAZ2B inh -12%, PLK1 PBD inh 24µM*, JMJD2A Tudor inh inconclusive, HP1b chromo inh -24% and ALOX12 inh 1%.
`Cc1ccc(NC(=O)c2nsc(Cl)c2Cl)cc1` gave BAZ2B inh 2%, PLK1 PBD inh -1%, JMJD2A Tudor inh -13%, HP1b chromo inh 42% and ALOX12 inh 0%.
Screening COc1ccc(Cc2nc3c4c(C)c(C)n(CCN(C)C)c4ncn3n2)cc1OC returned ALOX12 inh 24%.
O=C(OCCSCCOC(=O)C1CC=CCC1)C1CC=CCC1 (centres undefined) was read as PLK1 PBD inh 3%, JMJD2A Tudor inh 147%, HP1b chromo inh 142% and ALOX12 inh -18%.
N/C(=N\OC(=O)Nc1ccccc1)c1ncc(C(F)(F)F)cc1Cl was read as BAZ2B inh 7%, PLK1 PBD inh -10%, JMJD2A Tudor inh -12%, HP1b chromo inh 9%, G9a block 11% and ALOX12 inh 401%.
For CCCCC(=O)NC(=S)Nc1cccc(Cl)c1N1CCCCC1 the results were BAZ2B inh -1%, PLK1 PBD inh -6%, JMJD2A Tudor inh 15%, HP1b chromo inh 30%, G9a block 1%[59 µM] and ALOX12 inh 35µM*.
For COc1ccc(CCNC(=O)COC(=O)c2ccccc2NCCO)cc1OC the results were BAZ2B inh -7%, PLK1 PBD inh 1%, JMJD2A Tudor inh inconclusive, HP1b chromo inh -3%, G9a block 50µM* and ALOX12 inh -7%.
Screening CCCCC[C@H](O)C=C[C@H]1[C@H](O)CC(=O)[C@H]1CC=CCCCC(=O)O returned ALOX12 inh -17%[57.4 µM].
`COCCN1CN(S(=O)(=O)c2cccc(Cl)c2)c2nc3ccccc3nc21` gave BAZ2B inh -33%, PLK1 PBD inh -25%, JMJD2A Tudor inh -34%, HP1b chromo inh -7%, G9a block 45µM* and ALOX12 inh -24%.
For Cc1cc(=O)[nH]c(N/N=C/c2ccc(O)c(O)c2)n1 the results were BAZ2B inh 4%, PLK1 PBD inh -6%, JMJD2A Tudor inh 2.8µM*, HP1b chromo inh 10%[57 µM], G9a block 1% and ALOX12 inh inconclusive.
O=C(NCC1CC2c3ccccc3C1c1ccccc12)c1cc[n+]([O-])cc1 (centres undefined) was read as ALOX12 inh 14%.
For CCOc1cc(C2Sc3ccccc3NC3=C2C(=O)c2ccccc23)ccc1O (centres undefined) the results were JMJD2A Tudor inh 14µM*, HP1b chromo inh inconclusive, G9a block 13µM* and ALOX12 inh inconclusive.
Screening CC(/C=N/n1c(-c2cc(C)[nH]n2)n[nH]c1=S)=C\c1ccccc1 returned BAZ2B inh -37%, PLK1 PBD inh -9%, JMJD2A Tudor inh inconclusive, HP1b chromo inh 7%, G9a block inconclusive and ALOX12 inh 1%.
For Cc1ccccc1-c1cc(=O)c2c(O)cccc2o1 the results were BAZ2B inh 7%, PLK1 PBD inh 3%, JMJD2A Tudor inh 3%, HP1b chromo inh 66%, G9a block 21%[12.7 µM] and ALOX12 inh -52%.
For Cn1c(=O)n(-c2cccc(Cl)c2)c(=O)n1C the results were BAZ2B inh 4%, PLK1 PBD inh -6%, JMJD2A Tudor inh -8%, HP1b chromo inh 34%, G9a block 7%[59 µM] and ALOX12 inh -6%.
For Cc1cc(=O)[nH]c(SCC(=O)Nc2nc(-c3ccccc3)cs2)n1 the results were BAZ2B inh inconclusive, PLK1 PBD inh inconclusive, JMJD2A Tudor inh -20%, HP1b chromo inh 15%, G9a block 50µM* and ALOX12 inh inconclusive.
For CN(C)CCN1CCN(C2CN(Cc3cn(Cc4cccc(Cl)c4)nn3)S(=O)(=O)C2)CC1 (centres undefined) the results were PLK1 PBD inh -1% and ALOX12 inh 7.9µM*.
O=C(NC1=NCCS1)C1CCN(S(=O)(=O)c2cc([N+](=O)[O-])ccc2Cl)CC1 was read as PLK1 PBD inh -28%, JMJD2A Tudor inh inconclusive, HP1b chromo inh inconclusive and ALOX12 inh inconclusive.
`COc1ccc(OC)c(/C=N/n2c(COc3ccccc3)n[nH]c2=S)c1` gave BAZ2B inh 3%, PLK1 PBD inh -13%, JMJD2A Tudor inh -13%, HP1b chromo inh 44%, G9a block inconclusive and ALOX12 inh 12%.
For O=C(Oc1ccc(C(=S)N2CCOCC2)cc1Cl)c1ccccc1F the results were BAZ2B inh -31%, PLK1 PBD inh inconclusive, JMJD2A Tudor inh -35%, HP1b chromo inh -14%, G9a block -9%[0.501 µM] and ALOX12 inh -13%.
`O=C(Nc1ccc(F)cc1F)N1CCCC(c2nc(-c3ccc(F)cc3)no2)C1` (centres undefined) gave BAZ2B inh -8%, PLK1 PBD inh 12µM*, JMJD2A Tudor inh -21%, HP1b chromo inh -6%, G9a block 1% and ALOX12 inh -14%.
